# Test results published in PubChem BioAssay AID504332 (National Center for Advancing Translational Sciences (NCATS), 2011).
# Screen size: about 350,000 compounds; about 31,000 (8.9%) were called active. About 15% were inconclusive and are not listed. The call rests on the fitted dose curve; in most records, active means well fitted inhibition curve with a large enough effect; inconclusive means small, poorly fitted or top-dose-only effect; inactive means no such curve, though single readings can be large or run the other way. Many of the other results were omitted from the sample, so actives are more common in it than they were.
# Biological target: Histone-lysine N-methyltransferase EHMT2 (Homo sapiens) (UniProt Q96KQ7)
# Test: qHTS Assay for Inhibitors of Histone Lysine Methyltransferase G9a; further: nearly all actives have a fitted effect of over 75% in size
# Settings: G9a H3K9 monomethylation, AlphaScreen, 2 h; series mostly up to 59 µM; activity, negative = inhibition: at the top concentration
# Method in brief: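 Methyltransferase reactions run at room temperature for 2 h (20 nM enzyme, 500 nM biotin-H3K9 peptide, 20 uM SAM) after a 15 min compound preincubation; product detected by AlphaScreen beads and anti-H3K9me1 antibody.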
# On the % scale 0 is the no-effect control and ±100 the full control effect; potency means the concentration at half of the fitted maximal effect.
# Chain of Histone-lysine N-methyltransferase EHMT2 (Homo sapiens) (Q96KQ7 913-1193 limits assumed): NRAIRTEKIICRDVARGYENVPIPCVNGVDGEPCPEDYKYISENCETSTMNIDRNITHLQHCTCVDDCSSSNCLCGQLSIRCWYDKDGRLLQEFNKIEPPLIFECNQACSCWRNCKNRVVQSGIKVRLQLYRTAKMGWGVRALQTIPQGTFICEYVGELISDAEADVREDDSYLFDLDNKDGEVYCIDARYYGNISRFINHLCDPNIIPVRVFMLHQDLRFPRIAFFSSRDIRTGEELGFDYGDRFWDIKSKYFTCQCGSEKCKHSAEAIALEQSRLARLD
Compound,Potency,"activity, negative = inhibition"
O=C(c1ccncc1)N1CCN(S(=O)(=O)c2cccc([N+](=O)[O-])c2)CC1,–,14.7% [at 102 µM] (inactive)
O=C(OCC(=O)N1CCc2ccccc21)C1CCCN1S(=O)(=O)c1ccc(Cl)cc1 (configuration not stated),–,0.8% [at 2.33 µM] (inactive)
O=C(NCC(c1cccs1)N1CCOCC1)c1cc(Cl)ccc1[N+](=O)[O-] (configuration not stated),–,3.96% [at 0.501 µM] (inactive)
COc1cccc2cc(C(N)=O)/c(=N\NC(=O)c3ccccc3)oc12,–,-3.82% [at 102 µM] (inactive)
CC(NC(=O)c1cc2c(=O)n3ccccc3nc2n(C(C)C)c1=N)c1ccccc1 (configuration not stated),–,5.1% (inactive)
Cc1ccc(-n2c(N)c(C(=O)N3CCOCC3)sc2=S)c(C)c1,7.94 µM (active),–
CCOc1cc2[nH]c(=S)n(CCCN3CCCC3=O)c(=O)c2cc1OCC,–,-45.8% [at 12.7 µM] (inactive)
COc1ccccc1CNS(=O)(=O)CC12CCC(CC1=O)C2(C)C (configuration not stated),–,-2.74% [at 102 µM] (inactive)
Cc1ccc(OCCn2c(CNc3ccccc3C)nc3ccccc32)cc1,–,5.61% (inactive)
Cc1c(C(=O)NCC(c2ccco2)N2CCCC2)oc2ccc(Cl)cc12 (configuration not stated),–,0.391% (inactive)
COc1ccc(OC)c(NC(=O)Cn2c(=O)n(Cc3ccccc3)c(=O)c3ccccc32)c1,–,-22.9% (inactive)
Cc1cccc(CS(=O)(=O)c2ncc(Cl)c(C(=O)Nc3ccc(F)cc3)n2)c1,28.2 µM (active),–
CCOc1ccc(NS(=O)(=O)c2ccc(Cl)c(C(=O)N(C)Cc3cccnc3)c2)cc1,–,9.93% [at 12.7 µM] (inactive)
CCCOC(=O)C1=C(C)NC2=C(C(=O)C(C(=O)OC)C(C)C2)C1c1ccc(N(C)C)cc1 (configuration not stated),44.7 µM (active),–
CCCCCn1c(=O)[nH]c2cc(C(=O)Nc3cc(C)cc(C)c3)ccc2c1=O,–,3.83% (inactive)
Cn1c(-c2ccc(C(F)(F)F)cc2)cc2onc(-c3ccccc3)c2c1=O,–,-9.13% [at 2.33 µM] (inactive)
Cc1ccc2[nH]cc(CCNC(=O)C3CCCCC3)c2c1,–,7.65% (inactive)
CCOc1ccccc1N(CC)C(=O)Nc1cn(C)c(=O)c2ccccc12,–,8.87% (inactive)
CCOC(=O)c1c(-c2ccc(C)cc2)csc1/N=C(\C)C1=C(O)c2ccccc2C1=O,28.2 µM (active),–
O=C(Nc1cccc(Cl)c1)OCc1ccccn1,–,-10.1% [at 102 µM] (inactive)
Brc1ccccc1C1Nc2cccc3cccc(c23)N1,44.7 µM (active),–
CS(=O)(=O)c1ccc2c(c1)SC1=NC(=O)/C(=C/c3ccco3)C(=N)N12,50.1 µM (active),–
Cc1ccc(NC(=S)N(CCN(C)C)Cc2cccs2)cc1C,–,-39.7% [at 102 µM] (inactive)
CC(C)(C)C1C/C(=C/c2ccco2)C(=O)/C(=C/c2ccco2)C1 (configuration not stated),39.8 µM (active),–
Cc1ccsc1CN(C(=O)c1oc2ccc(Br)cc2c1C)C1CCS(=O)(=O)C1 (configuration not stated),–,-4.15% (inactive)

Compound,Potency,"activity, negative = inhibition"
Cc1nc(CN(C)C(=O)CC2C(=O)NCCN2Cc2ccc(F)cc2)cs1 (configuration not stated),44.7 µM (active),–
CCOC(=O)c1cnc2ccc(F)cc2c1Nc1ccc2c(c1)OCCO2,–,-40.5% (inactive)
c1ccc(CN2CCC(N=C3NN=C(c4ccc5c(c4)OCCO5)CS3)CC2)cc1,–,-3.44% [at 12.7 µM] (inactive)
O=C(O)c1ccccc1-c1ccccc1C(=O)Nc1cccc2ccccc12,–,8.04% (inactive)
COc1ccc(OC)c2[nH]c(=O)c(CCNC(=O)C(C)(C)C)cc12,–,-0.81% [at 102 µM] (inactive)
CC(C)=C1SC(N2CCN(c3cccc(C)c3)CC2)=NC1=O,–,10.3% [at 12.7 µM] (inactive)
C=CCOC(=O)C1=C(C)OC(N)=C(C#N)C1c1ccc(F)cc1 (configuration not stated),–,14.3% [at 2.33 µM] (inactive)
Cc1cc(C)c(CN2CCN(C(=O)Cn3ccc(NC(=O)OCc4ccccc4)nc3=O)CC2)c(C)c1,–,-47.4% [at 0.501 µM] (inactive)
CCC(=O)Nc1cccc(-c2nc3cc(C)ccc3o2)c1,–,5.08% (inactive)
COc1ccc(C(=O)NCc2ccc(Cl)cc2)cc1S(=O)(=O)N1CCCC1,–,-2.17% [at 12.7 µM] (inactive)
COc1cccc(-n2c(=S)sc3c(=O)n(-c4ccccc4OC)c(SCC4OCCO4)nc32)c1,–,13.6% (inactive)
Cc1ccc(Cn2ccc(NC(=O)C3C4CCC(C4)C3C(=O)O)n2)cc1 (configuration not stated),56.2 µM (active),–
CC(C)c1ccc2oc(-c3cc(NC(=O)c4cccs4)ccc3Cl)nc2c1,–,15.9% (inactive)
Cc1cc(C)cc(NC(=O)CCS(=O)(=O)c2cc3c4c(c2)CCN4C(=O)CC3)c1,–,-41.9% (inactive)
Cc1ccc2c(=O)c(C(=O)c3ccc(F)cc3)cn(CC(=O)NC3CCCCC3)c2n1,–,-25.3% (inactive)
O=C(Nc1ccccc1)N1CCC(C(=O)N2CCN(Cc3ccccc3)CC2)CC1,–,9.4% [at 12.7 µM] (inactive)
CCc1cccc(NC(=O)CN(c2ccc(C)c(C)c2)S(=O)(=O)c2ccsc2C(=O)OC)c1,–,5.26% (inactive)
CCCCNC(=O)CCn1c(=S)[nH]c2cc3c(cc2c1=O)OCO3,–,5.03% [at 0.0925 µM] (inactive)
CCn1c(Cc2ccc(OC)cc2)nnc1SCC(=O)Nc1ccc(N2CCOCC2)cc1,inactive,–
CCc1nc2c(cnn2-c2ccc(C)cc2)c(=O)n1-c1ccc(C)cc1,–,11.6% (inactive)
CN(CCO)c1ccc(/C=N/Nc2nncc3ccccc23)cc1,31.6 µM (active),–
CCc1nc(C)cn1S(=O)(=O)c1cc(OC)c(C)cc1C,44.7 µM (active),–
Nc1c(C(=O)O)cnn1-c1ccccc1,–,-17.4% [at 102 µM] (inactive)
CCOC(=O)C1CCN(Cc2ccc(-c3ccccc3)cc2)CC1,28.2 µM (active),–
COc1cc(/C=N/O)ccc1OCc1ccc([N+](=O)[O-])cc1,–,-5.67% (inactive)

Compound,Potency,"activity, negative = inhibition"
C/C(=N\Nc1ncc(Cl)cc1Cl)c1cccs1,–,-2.14% [at 102 µM] (inactive)
CC(=O)c1c(C)[nH]c(C(=O)OCC(=O)Nc2cc(S(=O)(=O)N3CCCCC3)ccc2C)c1C,–,-1.48% (inactive)
CCN(CC)c1ccc(NC(=O)Cn2nc3c(cc2=O)CCCC3)c(C)c1,11.2 µM (active),–
CCc1cccc(NC(=O)COC(=O)C2CCN(c3ccc(C(F)(F)F)cn3)CC2)c1,–,10.8% [at 0.501 µM] (inactive)
Cc1ccc2ncc(C(=O)Nc3ccc(OC(F)(F)F)cc3)c(=O)n2c1,–,-23.6% (inactive)
O=C(c1ccc(OC2CCN(C/C=C/c3ccc(F)cc3)CC2)cc1)N1CCCCC1,–,4.87% [at 102 µM] (inactive)
CC(C)(C)C(=O)c1cnc(Nc2ccccc2)s1,–,-11.7% (inactive)
Cn1nccc1/C=N\NC(=O)c1ccc(Cl)cc1,–,19.2% [at 102 µM] (inactive)
CCOc1cc(C(=S)N2CCOCC2)ccc1OS(=O)(=O)c1ccc(Br)cc1,–,24% [at 102 µM] (inactive)
Cc1ccccc1-n1c(=O)c2ccccc2n(Cc2ccc(F)cc2)c1=O,–,3.97% (inactive)
CCOc1ccc2[nH]c(=O)c(C(c3nnnn3CCOC)N3CCOCC3)cc2c1 (configuration not stated),–,8.47% [at 2.33 µM] (inactive)
O=C(Oc1ccc(Br)cc1C(=S)N1CCOCC1)c1cccc([N+](=O)[O-])c1,7.08 µM (active),–
CCN(CC)P(=O)(/C(Cl)=C\Nc1c(C)n(C)n(-c2ccccc2)c1=O)N(CC)CC,31.6 µM (active),–
O=C1CC(c2ccccc2)C(=O)N1c1cccc(O)c1 (configuration not stated),–,-7.63% (inactive)
Cc1cccc2sc(N(CCCN(C)C)C(=O)CCS(=O)(=O)c3ccccc3)nc12,22.4 µM (active),–
Cc1ccc(C(=O)OCC(=O)NCc2cc(C)c(O)c(C)c2)cc1S(=O)(=O)N1CCCCC1,inactive,–
Cc1ccccc1-c1n[nH]c(=S)n1/N=C/c1ccc(-c2ccccc2Br)o1,12.6 µM (active),–
CN(C(=O)CSc1nnc(NC(=O)Nc2ccccc2)s1)c1ccccc1,–,12.2% (inactive)
O=C(NC(=S)Nc1ccc2oc(=O)ccc2c1)c1ccc(-c2cccc(Cl)c2Cl)o1,10 µM (active),–
CCc1ccc(-n2nnc(-c3nc(-c4ccccc4)no3)c2C)cc1,–,6.71% (inactive)
CC1(C)CC(=O)C(C=NCCN2CCN(C(=S)Nc3cccc(Cl)c3)CC2)=C(O)C1,–,-2.18% [at 0.501 µM] (inactive)
Cc1cc(F)ccc1NS(=O)(=O)c1ccc(-n2cccn2)cc1,–,-7.8% (inactive)
COc1ccccc1CNC(=O)C(=O)NCC(c1ccco1)S(=O)(=O)c1ccc(F)cc1 (configuration not stated),–,-4.12% (inactive)
O=C(/C=C/c1ccccc1[N+](=O)[O-])OC1CCCCC1=O (configuration not stated),–,-0.9% [at 102 µM] (inactive)
COc1cccc(N2CCN(S(=O)(=O)c3ccc4c(c3)CCCN4C(C)=O)CC2)c1,–,3.68% (inactive)

Compound,Potency,"activity, negative = inhibition"
COc1ccccc1NC(=O)CC(NCCN(C)C)C(=O)O (configuration not stated),–,17.5% [at 102 µM] (inactive)
CCOc1ccc(NC(=O)CN(C)C(=O)COc2cccc(CC)c2)cc1OCC,–,-17.2% [at 0.501 µM] (inactive)
C[C@@H]1O[C@@H](OC[C@H]2O[C@@H](Oc3c(-c4ccc(O)cc4)oc4cc(O)cc(O)c4c3=O)[C@H](O)[C@@H](O)[C@@H]2O)[C@H](O)[C@H](O)[C@H]1O,–,4.77% [at 12.7 µM] (inactive)
COc1ccc(NS(=O)(=O)c2cc(NC(=O)COc3ccccc3F)ccc2OC)cc1,–,30.6% [at 12.7 µM] (inactive)
C#CCOCCOCCOCCNc1nc(N2CCN(C(=O)[C@H](CCCCN)n3cc(CCC(=O)O)nn3)CC2)nc(N2CCN(C(=O)[C@H](CCCCN)n3cc(CC(C)O)nn3)CC2)n1 (some centres not stated),–,-23.5% [at 2.33 µM] (inactive)
COc1ccc(OCc2cc(C(=O)N3CCCC3)no2)c2ccccc12,39.8 µM (active),–
O=C(C(=O)N1CCc2ccccc2C1)N1CCc2ccccc2C1,–,17.3% (inactive)
COc1ccc([C@H]2CC(=O)C=C(/C=C/c3ccc(Cl)cc3)C2)cc1,–,9.28% [at 2.33 µM] (inactive)
COC(=O)c1cccc(C(=O)N2CCC(CCC(=O)NCc3ccc(F)cc3)CC2)c1,–,-0.66% [at 102 µM] (inactive)
COc1ccc(S(=O)(=O)n2cnc3ccccc32)c(C)c1,–,9.88% [at 102 µM] (inactive)
O=S(=O)(NC1CCCCC1N1CCN(c2ccccc2F)CC1)c1ccccc1 (configuration not stated),–,35.8% [at 102 µM] (inactive)
COc1ccc(C(=O)OCC(=O)Nc2ccc3[nH]c(=O)[nH]c3c2)c(OC)c1OC,–,4.23% [at 0.501 µM] (inactive)
COc1cccc(NC(=O)C(=O)NCC(c2ccc3c(c2)OCO3)N2CCN(C)CC2)c1 (configuration not stated),–,6.98% (inactive)
CCCCc1nc2ccccc2c(NC(=O)CN2CCN(C)CC2)c1CCC,10 µM (active),–
C=CCn1c(=O)c(C(=O)NCc2ccc3c(c2)OCO3)c(O)c2ccccc21,–,71.8% [at 102 µM] (inactive)
COc1ccccc1-c1nc(C#N)c(N2CCC(C(N)=O)CC2)o1,–,-5.97% [at 102 µM] (inactive)
COc1ccc(S(=O)(=O)NCc2cccnc2)cc1NC(=O)c1ccc(C)cc1,–,-33.4% [at 102 µM] (inactive)
O=C(COc1cccc2ccccc12)Nc1cc(S(=O)(=O)N2CCOCC2)ccc1N1CCOCC1,–,-25.6% [at 102 µM] (inactive)
O=C(Nc1ccc(F)cc1)N1CCCC(c2nc3c(nnn3Cc3ccccc3Cl)c(=O)[nH]2)C1 (configuration not stated),–,0.052% [at 102 µM] (inactive)
O=C(Nc1ccn(Cc2ccccc2)n1)c1cccc(F)c1,–,-8.84% [at 102 µM] (inactive)
CCCn1c(=N)c(C(=O)NCc2ccccc2)cc2c(=O)n3cccc(C)c3nc21,–,0.45% (inactive)
CCOc1cc2[nH]c(=S)n(Cc3ccc(C(=O)N4CCN(C)CC4)cc3)c(=O)c2cc1OCC,–,4.55% [at 102 µM] (inactive)
